Source: PubChem (University of Kansas High Throughput Screening Laboratory)
Compounds with a hit are over-represented: about 3.5% of the library has one in this group of screens.
Pf apPOL block – Pf-apPOL DNA polymerase inhibition; inhibition, % at 10 µM; Recombinant Pf-apPOL, molecular beacon fluorescence, 1.5 h; actives 0.25% (n = 210,000)
mHTT-CaM PPI inh – inhibitors of human mutant huntingtin-calmodulin interaction. P42858. AlphaScreen His-mHTT/GST-CaM binding, luminescence. inhibition, % at 15 µM. actives 3.6% (n = 190,000);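 note: 0% = both proteins with DMSO and 100% = one protein alone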
Numbers without * were called inactive; x = no result given; ! = not confirmed by another sample. Cut-off read from the data, not from the text of the source: active = inhibition above about 50%; inactive = the rest.

SMILES	Pf apPOL block	mHTT-CaM PPI inh
O=C(NCc1cc(-c2ccco2)on1)c1ccc(=O)oc1	63*	14
Cc1cc(C)cc(NC(=O)c2ccc([N+](=O)[O-])cc2Cl)c1	-2	6
CCSc1ccccc1C(=O)Nc1ccccc1-c1nc2ccccc2[nH]1	-9	61*
CSC1=NSC2=NC(=O)/C(=C\c3ccc(C)o3)C(=N)N12	7	1
CC1=NOC(=O)/C1=C/c1ccccc1OCc1cccc(Cl)c1	-2	55*
COc1ccc(OC)c(NC(=O)c2c(NCc3cccs3)sc3c2CCC(C)C3)c1 (stereo not given)	-17	66*
CCOc1cccc2c1OC(c1ccc(F)c(F)c1)N1N=C(c3ccco3)CC21 (stereo not given)	-29	14
COc1cccc(C=C2Oc3c(ccc4c3CN(c3ccc5c(c3)OCCO5)CO4)C2=O)c1OC	-3	77*
COc1ccc(NC(=O)C(=O)NC2CCCCCC2)cc1Cl	-3	0
COc1ccccc1OCCCOc1c(OC)cccc1OC	-4	-11
O=C(c1ccc(Cl)cc1)N1CCCC2(CC(c3ccc(Cl)cc3)=CO2)C1 (stereo not given)	-5	-12
CC1=NN(c2ccc(S(N)(=O)=O)cc2)C(=O)/C1=C/c1ccc(O)cc1	1	27
COc1ccc(Cl)cc1NC(=O)CN1C(=O)CC(C)Sc2ccccc21 (stereo not given)	-4	0
O=C(CSc1ccccc1C(=O)O)Nc1ccc(C(F)(F)F)cc1	-4	3
CN(C)c1ccc(C=C2c3cc([N+](=O)[O-])cc([N+](=O)[O-])c3-c3c2cc([N+](=O)[O-])cc3[N+](=O)[O-])cc1	-1	44
O=C(COc1ccccc1F)Nc1nnc(COc2cccc3ccccc23)o1	-140	56*
COc1ccc(N=C2NC(=O)S/C2=C\c2ccc(N(C)C)cc2)cc1	-49	17
CCOc1ccc(CN2CCc3nc(Nc4ccc(F)cc4)ncc3C2)cc1OCC	-7	-8
N#C/C(=C\c1c[nH]c2ccccc12)C(=O)Nc1cc([N+](=O)[O-])ccc1Cl	-4	7
COc1ccc(N2CC(CNS(=O)(=O)c3ccc(C)cc3C)OC2=O)cc1 (stereo not given)	-5	-13
CC(=O)c1ccc(NC(=O)c2ccc(C)cc2C)cc1	-4	-3
O=C(NCc1ccccc1)N1CCCC2(C1)Nc1ccccc1NC2=NC1CCCC1 (stereo not given)	-6	100*
O=C(O)CCn1c2c(sc1=O)C1c3ccccc3OCC1CS2 (stereo not given)	1	26
COCCn1cc2c3c(cccc31)CN(C(=O)NCc1ccc(OC)cc1)CC2	2	9
COc1ccc(CNc2ccc(C)c(C)c2)cc1Br	-2	81*
SMILES	Pf apPOL block	mHTT-CaM PPI inh
COC(=O)c1ccccc1NC(=O)N1CCC2(CC1)Nc1cc(F)ccc1-n1cccc12	2	46
O=C1NC(c2ccc(-c3ccc(F)cc3)o2)Nc2sc3c(c21)CCCC3 (stereo not given)	19	63*
O=c1oc(-c2cccs2)cc(-c2ccccc2)c1-c1ccccc1	-60	-3
CC(=O)Nc1ccc(C(=O)N2CCc3cn(CC(C)C)c4cccc(c34)C2)cc1	-1	72*
Cc1cccc(N2CCN(C(=O)c3sc(Nc4ccc(F)cn4)nc3C)CC2)c1	-4	85*
CCOC(=O)C(Oc1ccc2c(=O)c(-c3ccccc3OC)coc2c1)c1ccccc1 (stereo not given)	-5	58*!
COc1ccc(-c2c3c(=O)n(C)c(=O)n(C)c3cn2-c2ccccc2C)cc1	54*	8
CCC1CN(C(=O)NCc2ccc(F)cc2)c2ccccc2O1 (stereo not given)	-2	-18
N#C/C(=C\c1cccc(F)c1)c1nc2ccccc2[nH]1	-4	100*
C=CCNC(=O)C1CCN(S(=O)(=O)N2CCC3(CC2)OCCO3)CC1	-20	1
CCN(CC)CCN1C(=O)C(O)=C(C(=O)c2ccco2)C1c1ccco1 (stereo not given)	-6	2
CCCn1cc2c3c(cccc31)CN(C(=O)NCc1ccc(OC)cc1)CC2	-2	18
Cc1ccsc1C(=O)N1CCC(CCOc2cccc(F)c2)CC1	-4	-24
CC1CCN(C(=O)C2CCCN(c3nnc4ccccn34)C2)CC1 (stereo not given)	0	-1
O=C1NC(c2ccccc2)=NC1=Cc1ccccc1	3	x
CN(C)c1cccc(OCc2noc(-c3ccccc3Cl)n2)c1	-9	68*
O=C1C(=O)N(CCO)C(c2ccc(Cl)cc2)C1=C(O)c1ccccc1 (stereo not given)	1	4
CCCSc1nnc2c(n1)OC(c1cc(OC)c(O)c(OC)c1)Nc1ccccc1-2 (stereo not given)	0	-7
CCCC1CCC2(CCCN2CCOC(=O)Nc2ccccc2)CC1 (stereo not given)	-2	3
CC(=O)C(N=Nc1ccccc1C)=C(C)O	-6	x
Cc1ccc(CNC(=O)c2ccc(Cl)cc2Cl)cc1	65*	-7
CC(=O)N1CCC(c2cnn(-c3cccc(C)c3)c2)CC1	1	100*
CN(C)c1cccc(C(=O)N2CCC(CCOCc3cccc(F)c3)CC2)c1	-6	48
Cc1ccc(C)c(CNc2ccc3[nH]ncc3c2)c1	0	75*
COc1ccccc1C=C1Oc2c(ccc3c2CN(Cc2ccncc2)CO3)C1=O	-30	5
SMILES	Pf apPOL block	mHTT-CaM PPI inh
Cn1cc(CC(=O)NCc2cccc(F)c2)c2cccnc21	2	-10
COc1cccc(CNC(=O)N2CCc3c(nc4cc[nH]n4c3=O)C2)c1	1	4
O=C(Nc1ncccc1Cl)c1cccc(F)c1	-96	2
CN1/C(=C/C=C/c2ccc3ccccc3[n+]2C)C=Cc2ccccc21	-3	100*
CC12CC3CC(C1)CC(C(=O)O)(C3)C2	-5	-3
CCOc1ccc(C2Oc3c(cc(Br)cc3OC)C=C2[N+](=O)[O-])cc1OCC (stereo not given)	-3	62*
O=c1c2c([nH]c3ccccc13)CCCC2	4	x
Cc1nn(-c2ccccc2)nc1C(=O)NC(=O)N1CCSCC1	-5	x
COc1ccccc1[C@@H]1C(c2cccc(C)c2)=NN(c2ccc(Br)cc2)[C@H]1C(=O)N1CCOC1=O	-9	-16
COc1ccc(-c2nnc(N3CCC(C(=O)NCCN(C)C)CC3)o2)cc1	-3	-1
Cc1cccc(Nc2nccc(C3CCCN(C(=O)c4ccco4)C3)n2)c1 (stereo not given)	0	77*
COC(OC)C12c3ccccc3C(c3ccccc31)C1C(=O)N(CCc3ccccc3)C(=O)C12 (stereo not given)	-7	39
COc1ccc(OC)c(CNC(=O)C2CCCN(C(=O)c3ccccc3F)C2)c1 (stereo not given)	-9	28
O=[N+]([O-])c1cccc(-c2csc(=Nc3ccccc3)n2-c2ccccc2)c1	-10	x
